For orientation: AC50 means the concentration giving half of the maximal activity seen.

A short description of test [1]: BSK_CASM3C_SRB: Viability Assessment in the BioMAP Diversity Plus: CASM3C Assay (AID 2283050).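 Also: cells exposed to compound for 24 h.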 The settings on record: primary human coronary artery smooth muscle cells.
Read-out in test [2]: Thrombomodulin, THBD (gene 7056)
Put plainly: BSK_CASM3C_Thrombomodulin: BioMAP Diversity Plus: CASM3C Assay for Thrombomodulin Biomarker Activity (AID 2283051).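 Also: thrombomodulin protein level measured by ELISA 24 h after dosing.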 Conditions: primary human coronary artery smooth muscle cells; actives raise or lower the signal.

Read-out in test [3]: Tissue Factor, F3 (gene 2152)
Put plainly: BSK_CASM3C_TissueFactor: BioMAP Diversity Plus: CASM3C Assay for Tissue Factor Biomarker Activity (AID 2283052).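 Also: cell surface tissue factor protein level read by ELISA.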 Conditions: primary human coronary artery smooth muscle cells; actives raise or lower the signal.

Read-out in test [4]: Interferon-gamma inducible Protein 10 (IP10), CXCL10 (gene 3627)
Put plainly: BSK_hDFCGF_IP10: BioMAP Diversity Plus: hDFCGF Assay for Interferon-gamma inducible Protein 10 (IP10) Biomarker Activity (AID 2283053). Conditions: primary human foreskin fibroblasts; actives raise or lower the signal. The procedure, abridged:
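Cells: human dermal foreskin fibroblasts. Exposure: 24 h post-dosing. Detection: IP-10 ELISA, with values expressed against DMSO controls and fitted in both directions.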

Read-out in test [5]: Urokinase-type plasminogen activator receptor (uPAR), PLAUR (gene 5329)
Put plainly: BSK_CASM3C_uPAR: BioMAP Diversity Plus: CASM3C Assay for Urokinase-type plasminogen activator receptor (uPAR) Biomarker Activity (AID 2283054).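 Also: cell-surface uPAR protein level quantified by ELISA.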 The settings on record: primary human coronary artery smooth muscle cells; actives raise or lower the signal.

Read-out in test [6]: Vascular cell adhesion molecule 1 (VCAM1), VCAM1 (gene 7412)
The experiment in a line: BSK_CASM3C_VCAM1: BioMAP Diversity Plus: CASM3C Assay for Vascular cell adhesion molecule 1 (VCAM1) Biomarker Activity (AID 2283055).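 Also: VCAM-1 protein level quantified by ELISA on the cells.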 The settings on record: primary human coronary artery smooth muscle cells; actives raise or lower the signal.

Read-out in test [7]: Collagen III, COL3A1 (gene 1281)
Put plainly: BSK_hDFCGF_CollagenIII: BioMAP Diversity Plus: hDFCGF Assay for Collagen III Biomarker Activity (AID 2283056). Conditions: primary human foreskin fibroblasts; actives raise or lower the signal. A digest of the protocol: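 Cells: human foreskin fibroblasts, primary. Dosing followed by 24 h incubation, then ELISA for collagen III. Both increases and decreases scored relative to DMSO.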

Read-out in test [8]: Epidermal growth factor receptor (EGFR), EGFR (gene 1956)
The experiment in a line: BSK_hDFCGF_EGFR: BioMAP Diversity Plus: hDFCGF Assay for Epidermal growth factor receptor (EGFR) Biomarker Activity (AID 2283057). The settings on record: primary human foreskin fibroblasts; actives raise or lower the signal. A digest of the protocol:
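Dosing human primary skin fibroblasts, then measuring surface EGFR by ELISA at 24 h, gives the endpoint; gains and losses relative to DMSO were fitted in both directions.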

Read-out in test [9]: Interleukin-8 (IL8), CXCL8 (gene 3576)
The experiment in a line: BSK_hDFCGF_IL8: BioMAP Diversity Plus: hDFCGF Assay for Interleukin-8 (IL8) Biomarker Activity (AID 2283058). Conditions: primary human foreskin fibroblasts; actives raise or lower the signal. A digest of the protocol:
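IL-8 levels from compound-treated primary human fibroblasts were read by ELISA at 24 h, with DMSO serving as baseline for bidirectional fitting.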

Read-out in test [10]: Macrophage colony-stimulating factor (MCSF), CSF1 (gene 1435)
The experiment in a line: BSK_hDFCGF_MCSF: BioMAP Diversity Plus: hDFCGF Assay for Macrophage colony-stimulating factor (MCSF) Biomarker Activity (AID 2283060). The settings on record: primary human foreskin fibroblasts; actives raise or lower the signal. The procedure, abridged: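 M-CSF levels, determined by ELISA, are taken at 24 h after dosing human skin fibroblasts. Responses in either direction are fitted with DMSO serving as the baseline.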

A short description of test [11]: BSK_hDFCGF_SRB: Viability Assessment in the BioMAP Diversity Plus: hDFCGF Assay (AID 2283061).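 Also: cells exposed to compound for 24 h before the read.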 Conditions: primary human foreskin fibroblasts. A digest of the protocol: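 Cells were dosed with test chemical, cultured 24 h, fixed with 10% TCA, then stained with 0.1% SRB and read at 560 nm. The fibroblasts were human foreskin primary cells, and DMSO served as baseline.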

Read-out in test [12]: TIMP metallopeptidase inhibitor 1 (TIMP1), TIMP1 (gene 7076)
The experiment in a line: BSK_hDFCGF_TIMP1: BioMAP Diversity Plus: hDFCGF Assay for TIMP metallopeptidase inhibitor 1 (TIMP1) Biomarker Activity (AID 2283062). The settings on record: primary human foreskin fibroblasts; actives raise or lower the signal. The procedure, abridged: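 Fibroblasts from human foreskin are treated with test chemical and harvested at 24 h. TIMP-1 is quantified by ELISA, and gain or loss of signal is scored against DMSO.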

Read-out in test [13]: Monokine induced gamma interferon (MIG), CXCL9 (gene 4283)
The experiment in a line: BSK_hDFCGF_MIG: BioMAP Diversity Plus: hDFCGF Assay for Monokine induced gamma interferon (MIG) Biomarker Activity (AID 2283063). The settings on record: primary human foreskin fibroblasts; actives raise or lower the signal. The procedure, abridged:
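MIG signal, determined by ELISA, reflects 24 h chemical exposure of human skin primary fibroblasts. DMSO serves as negative control and baseline.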

Read-out in test [14]: Matrix Metallopeptidase 1 (MMP1), MMP1 (gene 4312)
The experiment in a line: BSK_hDFCGF_MMP1: BioMAP Diversity Plus: hDFCGF Assay for Matrix Metallopeptidase 1 (MMP1) Biomarker Activity (AID 2283064). Conditions: primary human foreskin fibroblasts; actives raise or lower the signal. The procedure, abridged: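 Human foreskin fibroblasts exposed to chemical for 24 h; MMP1 detected by ELISA, with DMSO as baseline for bidirectional fitting.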

Read-out in test [15]: Vascular cell adhesion molecule 1 (VCAM1), VCAM1 (gene 7412)
The experiment in a line: BSK_hDFCGF_VCAM1: BioMAP Diversity Plus: hDFCGF Assay for Vascular cell adhesion molecule 1 (VCAM1) Biomarker Activity (AID 2283065).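 As to AC50: VCAM-1 protein level quantified by ELISA after 24 h chemical exposure.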 The settings on record: primary human foreskin fibroblasts; actives raise or lower the signal. A digest of the protocol: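 Cells are dosed, cultured for 24 h, then VCAM-1 is quantified by ELISA; signal increases and decreases are both fitted relative to DMSO.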

Read-out in test [16]: Plasminogen activator inhibitor-1 (PAI1), SERPINE1 (gene 5054)
The experiment in a line: BSK_hDFCGF_PAI1: BioMAP Diversity Plus: hDFCGF Assay for Plasminogen activator inhibitor-1 (PAI1) Biomarker Activity (AID 2283066). Conditions: primary human foreskin fibroblasts; actives raise or lower the signal. The procedure, abridged: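 Fibroblasts from human foreskin were treated with test chemical. After 24 h, PAI-1 was measured by ELISA. Activity was fitted in both directions relative to DMSO.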

Read-out in test [17]: Intercellular Adhesion Molecule 1 (ICAM1), ICAM1 (gene 3383)
The experiment in a line: BSK_KF3CT_ICAM1: BioMAP Diversity Plus: KF3CT Assay for Intercellular Adhesion Molecule 1 (ICAM1) Biomarker Activity (AID 2283067). The settings on record: primary human keratinocytes with fibroblasts; actives raise or lower the signal. A digest of the protocol: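 Dose the keratinocyte/fibroblast co-culture, wait 24 h, measure ICAM-1 by ELISA, then fit increases or decreases against DMSO. Cytotoxicity is checked in parallel cultures by SRB total-protein staining.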

Read-out in test [18]: Interferon-gamma inducible Protein 10 (IP10), CXCL10 (gene 3627)
Put plainly: BSK_KF3CT_IP10: BioMAP Diversity Plus: KF3CT Assay for Interferon-gamma inducible Protein 10 (IP10) Biomarker Activity (AID 2283068). The settings on record: primary human keratinocytes with fibroblasts; actives raise or lower the signal. A digest of the protocol: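 In a primary skin co-culture of keratinocytes and fibroblasts, IP-10 is quantified by ELISA at 24 h after dosing. SRB staining of parallel wells monitors overt toxicity. Curves are fitted both directions against DMSO.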

Test [19] is described as follows: BSK_KF3CT_SRB: Viability Assessment in the BioMAP Diversity Plus: KF3CT Assay (AID 2283069).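 Also: fitted for both signal gain and loss against DMSO baseline.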 Conditions: primary human keratinocytes with fibroblasts. A digest of the protocol: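 Overt cytotoxicity is assessed as total protein by sulforhodamine B staining in parallel human skin co-cultures at 24 h after dosing. DMSO serves as negative control and baseline.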

Calls of active or inactive are those of the source. The calls were made as follows: active = hit-call score of the fitted dose curve at least 0.9, where 1 is the maximum; inactive = score below 0.9.

For the compound `CCc1cccc(C)c1N(C(=O)CS(=O)(=O)O)C(C)COC` (stereo not drawn), the outcome in [1], in [2], in test [3], in test [4], in [5] and in [6] was inactive. Besides, the outcome in test [7], in test [8], in [9], in test [10], in [11] and in test [12] was inactive. The outcome in test [13], in test [14], in [15], in test [16], in test [17] and in test [18] was inactive. For the same compound, the outcome in test [19] was inactive.

In the case of `Cc1ccc([N+](=O)[O-])cc1N`, the outcome in test [1], in test [2], in [3], in test [4], in [5] and in [6] was inactive. Moreover, the outcome in test [7], in [8], in test [9], in [10], in test [11] and in test [12] was inactive. For the same compound, the result in test [13], in test [14], in test [15], in test [16], in [17] and in test [18] was inactive. For the same compound, the result in test [19] was inactive.

As to `Nc1ccc(C(=O)O)cc1`, the result in test [1], in test [2], in test [3], in [4], in [5] and in [6] was inactive. Besides, the outcome in test [7], in [8], in test [9], in test [10], in test [11] and in [12] was inactive. Also, the outcome in test [13], in test [14], in [15], in test [16], in test [17] and in test [18] was inactive. In addition, the outcome in test [19] was inactive.

Take `CCCC(C)C(=O)OCC` (stereo not drawn): the outcome in [1], in test [2], in test [3], in test [4], in [5] and in test [6] was inactive. Moreover, the outcome in test [7], in [8], in test [9], in [10], in test [11] and in test [12] was inactive. For the same compound, the result in test [13], in test [14], in test [15], in test [16], in test [17] and in [18] was inactive. Besides, the result in test [19] was inactive.

Turning to `CCOC(=O)C1=NOC(c2ccccc2)(c2ccccc2)C1`, the result in [1], in test [2], in test [3], in [4], in [5] and in test [7] was inactive. Moreover, the outcome in test [8], in test [9], in test [10], in test [11], in test [12] and in test [13] was inactive. Further, the result in test [14], in test [15], in test [16], in test [17], in [18] and in [19] was inactive. Moreover, in [6], the half-maximal activity concentration (AC50) was 20 µM (active).

As for `C=C(C)C(=O)OCCCCCCCCCCCC`, the result in test [1], in test [2], in test [3], in [4], in [5] and in [6] was inactive. Moreover, the outcome in test [7], in test [8], in [9], in test [10], in test [11] and in test [12] was inactive. The outcome in test [13], in [14], in [15], in test [16], in test [17] and in test [18] was inactive. In test [19], the outcome was inactive.

Regarding `C=CC(=O)OCCCCCCOC(=O)C=C`, the AC50 in test [1] is 20 µM (active); in [3], 1.43 µM (active); in test [4], 2.12 µM (active); in [5], 29.4 µM (active); in test [6], 10.8 µM (active); in test [7] it was 7.72 µM (active). The AC50 in test [9] is 20 µM (active); in [10], 5.72 µM (active); in [11], 5.41 µM (active); in test [12], 9.84 µM (active); in test [13] it was 3.3 µM (active); in test [14] it was 12.8 µM (active). In addition, the AC50 is 0.881 µM (active) in test [15]; 11.5 µM (active) in test [16]; 20 µM (active) in [17]; 26.6 µM (active) in test [18]; 20 µM (active) in test [19]. Moreover, the result in test [2] and in test [8] was inactive.
